Inconclusive results are not listed. A number with no mark means an inactive call. Calls of active or inactive are those of the source. Calls come from the whole dose curve; as a rule, active = well fitted inhibition curve with a large enough effect; inconclusive = small, poorly fitted or top-dose-only effect; inactive = no such curve, though single readings can be large or run the other way.
The compounds below were run against Cytochrome P450 3A7 (Homo sapiens) (UniProt P24462) (assay: Cytochrome P450 family 3 subfamily A member 7 (CYP3A7) small molecule antagonists: luciferase biochemical qHTS assay (AID 1963596; note: nearly all actives have a fitted effect of over 40% in size)). Details: P450-Glo CYP3A7 enzyme luminescence, 1 h; series mostly up to 57.4 µM; activity change, negative = inhibition: at the top concentration.
Cytochrome P450 3A7 (Homo sapiens), sequence (P24462 whole entry, looked up): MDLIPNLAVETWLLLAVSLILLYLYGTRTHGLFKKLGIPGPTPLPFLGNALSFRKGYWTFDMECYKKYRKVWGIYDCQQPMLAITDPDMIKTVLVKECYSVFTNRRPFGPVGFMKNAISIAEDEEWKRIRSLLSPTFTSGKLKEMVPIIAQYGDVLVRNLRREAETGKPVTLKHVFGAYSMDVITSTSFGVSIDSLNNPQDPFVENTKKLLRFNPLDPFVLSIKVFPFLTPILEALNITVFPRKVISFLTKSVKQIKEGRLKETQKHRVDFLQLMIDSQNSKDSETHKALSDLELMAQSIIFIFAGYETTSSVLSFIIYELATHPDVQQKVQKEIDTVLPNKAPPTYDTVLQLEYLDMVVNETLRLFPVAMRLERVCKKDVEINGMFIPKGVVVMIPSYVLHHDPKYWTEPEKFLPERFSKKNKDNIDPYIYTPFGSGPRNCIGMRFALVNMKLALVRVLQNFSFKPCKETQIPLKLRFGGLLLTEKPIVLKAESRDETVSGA
Outline: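 Compounds were screened in qHTS format for interference with CYP3A7 turnover of a proluciferin substrate. Reactions ran 1 h at room temperature after NADPH regeneration solution was added, then luciferin product was detected by luminescence.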
`OC[C@H]1O[C@@H]2O[C@H]3[C@H](O)[C@@H](O)[C@@H](O[C@H]4[C@H](O)[C@@H](O)[C@@H](O[C@H]5[C@H](O)[C@@H](O)[C@@H](O[C@H]6[C@H](O)[C@@H](O)[C@@H](O[C@H]7[C@H](O)[C@@H](O)[C@@H](O[C@H]1[C@H](O)[C@@H]2O)O[C@@H]7CO)O[C@@H]6CO)O[C@@H]5CO)O[C@@H]4CO)O[C@@H]3CO` was tested, and the “activity change, negative = inhibition” value was 0.893%.
For `CCOC(=O)c1ccc(NC(=O)c2cc(=O)c3ccc(C)c(C)c3o2)cc1`, the “activity change, negative = inhibition” value was -22.1%.
For `O=C(Nc1cccc(C2=NCCN2)c1)Nc1cccc(C2=NCCN2)c1`, the “activity change, negative = inhibition” value was 16.9% [at 23.9 µM].
With `OC[C@@H](O)C(O)[C@@H](O)CO` (stereo not given in full) the “activity change, negative = inhibition” value was -1.26%.
In the case of `C[C@H](CCCC(C)(C)O)[C@H]1CC[C@H]2[C@@H]3CC=C4C[C@@H](O)CC[C@]4(C)[C@H]3CC[C@]12C`, the “activity change, negative = inhibition” value is reported as 2.19%.
`CCC(O)c1ccccc1` (stereo not given) was tested, and the “activity change, negative = inhibition” value was -7.32%.
In the case of `COC(=O)CCC[N+](C)(C)C`, the “activity change, negative = inhibition” value is reported as 8.07%.
For `CCC(Cc1c(I)cc(I)c(O)c1I)C(=O)O` (stereo not given), the Potency was 16.9 µM (active).
In the case of `COC(=O)[C@H](Cc1cccc(C(=N)N)c1)[C@@H](C)NC(=O)c1ccc(-c2cc[n+]([O-])cc2)cc1`, the “activity change, negative = inhibition” value is reported as -7.2%.
With `COc1cccc(C(=O)NC(c2ccc(Cl)cc2)c2cc(Cl)c3cccnc3c2O)c1` (stereo not given) the “activity change, negative = inhibition” value was -6.07%.
`O=C(c1ccc(OC(F)F)c(C#Cc2ccccn2)c1)N1Cc2cccnc2C1` was tested, and the “activity change, negative = inhibition” value was 0%.
`NS(=O)(=O)c1ccc(NC(=O)Nc2ccc(F)cc2)cc1` was tested, and the “activity change, negative = inhibition” value was -0.134%.
For `COc1ccccc1C(=O)Nc1cccc(NC(=O)c2cccc(C)c2)c1`, the “activity change, negative = inhibition” value was 3.77%.
In the case of `O=P(O)(O)OC(CO)CO`, the “activity change, negative = inhibition” value is reported as -2.72%.
With `COc1cc2nc(=NC(=O)c3cccnc3)n3c(c2cc1OC)NCC3` the “activity change, negative = inhibition” value was -2.16%.
In the case of `CCN(CC)C(=O)c1cccnc1`, the “activity change, negative = inhibition” value is reported as 5.04%.
For `Cc1cccc(C)c1NC(=O)C(C)N` (stereo not given), the “activity change, negative = inhibition” value was -14.5%.
For `COc1ccc(C#Cc2ccc(C(=O)N3CCC[C@@H](O)C3)c(F)c2)cc1`, the “activity change, negative = inhibition” value was -7.99%.
`C[C@H](O)CN(C)C` was tested, and the “activity change, negative = inhibition” value was -1.74%.
In the case of `CC1CCCCC1N(Cc1ccccc1)[S+](=O)([O-])c1ccc([S+](=O)([O-])N(C)C)cc1` (stereo not given), the “activity change, negative = inhibition” value is reported as 0.838%.
In the case of `COc1ccccc1Nc1nc(-c2ccccc2F)nc2ccccc12`, the “activity change, negative = inhibition” value is reported as -2.5%.
With `Cc1cc(N)c2cc(NC(=O)Nc3ccc4nc(C)cc(N)c4c3)ccc2n1` the “activity change, negative = inhibition” value was 6.52%.
In the case of `NC[C@H]1CCC[C@@H](CNC(=O)[C@@H](Cc2c[nH]c3ccccc23)NC(=O)N2CCC3(C=Cc4ccccc43)CC2)C1`, the “activity change, negative = inhibition” value is reported as 0%.
`CCOC(=O)C(CCc1ccccc1)NC1CCCN2CCCC(C(=O)O)N2C1=O` (stereo not given) was tested, and the “activity change, negative = inhibition” value was -11.2%.
In the case of `COc1ccc(C=CC(=O)O)cc1`, the “activity change, negative = inhibition” value is reported as 2.44%.
`C=CCCCCCCCCC(=O)OC` was tested, and the “activity change, negative = inhibition” value was -0.826%.
In the case of `COc1cc(C(=O)NC(c2ccc(Cl)cc2)c2cc(Cl)c3cccnc3c2O)cc(OC)c1OC` (stereo not given), the “activity change, negative = inhibition” value is reported as 16.9%.
`COc1ccc(-n2[nH]c3c(cnc4ccccc43)c2=O)cc1` was tested, and the “activity change, negative = inhibition” value was 12.4%.
In the case of `COC(=O)C(CN)c1c[nH]c2ccc(OC)cc12` (stereo not given), the “activity change, negative = inhibition” value is reported as 20.6%.
In the case of `CC(C)c1cc2c(N3CCN(C4=NCC(C)(C)S4)CC3)ncnc2s1`, the “activity change, negative = inhibition” value is reported as 0%.
With `Cc1cc(NC(=O)Nc2ccc(F)c(F)c2)n(-c2ccccc2)n1` the “activity change, negative = inhibition” value was -28.5%.
In the case of `Cn1c(=O)c2c(nc(CN3CCN(C(=O)C4CC4)CC3)n2Cc2cccc(F)c2)n(C)c1=O`, the “activity change, negative = inhibition” value is reported as -21.1%.
`C/C=C/C=C/C(=O)O` was tested, and the “activity change, negative = inhibition” value was 1.69%.
With `COC(=O)CCC(=O)CN` the “activity change, negative = inhibition” value was -1.05%.
In the case of `CC(C)c1cccc(O)c(=O)c1`, the “activity change, negative = inhibition” value is reported as 0.829%.
`Nc1nc(N)c2nc(CNc3ccc(C(=O)N[C@@H](CCC(=O)O)C(=O)O)cc3)cnc2n1` was tested, and the “activity change, negative = inhibition” value was 0%.
For `CC(C)NC(=O)c1ccc(C#Cc2ccncc2)cn1`, the “activity change, negative = inhibition” value was -10.2%.
In the case of `COc1cc(F)c(C(C)C)cc1-c1ccc(C(F)(F)F)cc1CN1C(=O)OC(c2cc(C(F)(F)F)cc(C(F)(F)F)c2)C1C` (stereo not given), the “activity change, negative = inhibition” value is reported as -21.6%.
`CC(C)Nc1nc(Nc2ccccc2)nc(-c2ccccc2)n1` was tested, and the “activity change, negative = inhibition” value was -13%.
For `CC(=O)Nc1ccc(C)cc1-c1nc2ccccc2n(CC(=O)Nc2cc(Cl)ccc2C)c1=O`, the “activity change, negative = inhibition” value was -19.2%.
% is set by controls: 0 for no effect and ±100 for the full control effect; potency is the fitted concentration of half-maximal effect.
